Among the data in PubChem BioAssay (NCATS) are Potency and outcome values, retold here.

The target of assay [1] is Cytochrome P450 1A2 (Homo sapiens) (UniProt P05177). As to the kind of experiment: p450-cyp1a2 (AID 410; calls by dose curve; also: potency is read from the fitted curve at half-maximal effect). In outline:
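Read-out is luminescence from luciferin produced by CYP1A2 demethylation of Luciferin-ME (100uM, at Km). Detection reagent stopped the 60 min NADPH-dependent reaction; signals were normalized to 57 uM furafylline.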

Assay [2] has as its target Glucocorticoid receptor (Homo sapiens) (UniProt P04150). The assay is described as follows: GR-GFP Redistribution (AID 450;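 active = compounds whose dose series gives a full or clear partial fitted curve of increased nuclear translocation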; also: potency is read from the fitted curve at half-maximal effect).
For assay [3] the target is unchanged. As to the kind of experiment: GR-EFC Redistribution (AID 451; calls by dose curve; also: potency is read from the fitted curve at half-maximal effect). Conditions: CHO-K1 GR-EFC translocation, beta-gal luminescence, 2 h. In outline:
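CHO-K1 cells stably expressing nuclear-localized β-gal enzyme acceptor and GR fused C-terminally to the enzyme donor fragment; ligand-driven nuclear translocation restores β-gal by complementation. Compounds titrated up to 46 uM final, 2 h at 37 °C; luminescence read.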

Assay [4] concerns the target Cytochrome P450 2C9 (Homo sapiens) (UniProt P11712). The assay is described as follows: qHTS Assay for Inhibitors and Substrates of Cytochrome P450 2C9 (AID 883). Also: nearly all actives have a fitted effect of over 60% in size. Also: potency is read from the fitted curve at half-maximal effect. In outline: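 A luminogenic readout tracked human CYP2C9 (10nM) converting deoxyluciferin (100uM, at KM) in 25mM KPO4 during 60 min at 37C with regenerated NADPH. Values normalized to 57uM sulphaphenazole as complete inhibition.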
On the technique in general: qHTS replaces the single test concentration by a dilution series.

Assay [5] has as its target Cytochrome P450 2D6 (Homo sapiens) (UniProt P10635). As to the kind of experiment: qHTS Assay for Inhibitors and Substrates of Cytochrome P450 2D6 (AID 891). Also: nearly all actives have a fitted effect of over 60% in size. Also: potency is read from the fitted curve at half-maximal effect. In outline:
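Luminescent read-out of luciferin formed by 5 nM human CYP2D6 demethylating 30 uM Luciferin-ME EGE (Km level) over 60 min at room temperature after NADPH regeneration addition. Data normalized to full inhibition by 1.43 uM quinidine.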

Assay [6] addresses Cytochrome P450 2C19 (Homo sapiens) (UniProt P33261). As to the kind of experiment: qHTS Assay for Inhibitors and Substrates of Cytochrome P450 2C19 (AID 899). Also: nearly all actives have a fitted effect of over 60% in size. Also: potency is read from the fitted curve at half-maximal effect. In outline: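 NADPH-dependent conversion of Luciferin-H EGE (10uM, at KM) by 5nM enzyme in 50mM KPO4, 60 min at 37C following 10 min compound preincubation. Stopped with luciferin detection buffer; luminescence read after 20 min.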

Assay [7] has as its target Cytochrome P450 3A4 (Homo sapiens) (UniProt P08684). As to the kind of experiment: qHTS Assay for Inhibitors and Substrates of Cytochrome P450 3A4 (AID 884). Also: nearly all actives have a fitted effect of over 50% in size. Also: potency is read from the fitted curve at half-maximal effect. In outline:
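Luminescent readout of luciferin produced by CYP3A4 (20 nM) dealkylation of Luciferin-PPXE, 25 uM (its KM). NADPH-driven reaction ran 60 min at RT after 10 min compound preincubation; data scaled to 57 uM ketoconazole as 100% inhibition.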

For assay [8] the target is unchanged. As to the kind of experiment: qHTS Assay for Activators of Cytochrome P450 3A4 (AID 885). Also: nearly all actives have a fitted effect of over 65% in size. In outline: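 Luminescent readout of luciferin formed from 25 uM Luciferin-PPXE (KM level) by 20 nM CYP3A4 in 200 mM KPO4, with 60 min NADPH-driven reaction at room temperature after 10 min compound exposure. Ketoconazole (57 uM) defined 100% inhibition.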
The target of assay [9] is DNA dC->dU-editing enzyme APOBEC-3G (Homo sapiens) (UniProt Q9HC16). As to the kind of experiment: qHTS for inhibitors of Vif-A3G interactions: Validation (AID 588379). The method in brief:
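Yellow fluorescence (Ex 488, Em 500-530) of Vif-coexpressing HeLa A3G-eYFP cells, scanned by Acumen cytometer, reports blocked A3G degradation. Cells plated at 700/well overnight at 37 deg C before compound addition, then a further overnight compound incubation at 37 deg C.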

Assay [10] addresses 3',5'-cyclic-AMP phosphodiesterase 4B (Homo sapiens) (UniProt Q07343). The assay is described as follows: qHTS Assay for Inhibitors of PDE-IV (AID 607; active = well fitted activation curve with a large enough effect in the main read-out, with a control signal flat, not every such curve was filed as active). The method in brief: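 Cell-based read-out of cAMP via a modified cyclic nucleotide-gated channel and membrane potential dye (535/590 nm) in HEK293 cells expressing PDE4 endogenously. Compounds tested up to 22.9 uM final; 100 uM RO 20-1724 reference.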

The target in assay [11] is Mitogen-activated protein kinase 10 (Mus musculus) (UniProt Q61831). As to the kind of experiment: JNK3 AlphaScreen Assay (AID 530; active = well fitted curve in either direction with a large enough effect, not every such curve was filed as active;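 also: kinase came from lysate of stimulated human HepG2 cells; signal reports phosphorylation of biotinylated GST-cJun 1-79 at Ser73 with 10 µM ATP; series mostly up to about 57 µM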). The method in brief:
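Biotinylated GST-cJun(1-79) served as substrate for JNK3 in HepG2 lysates stimulated with IL-1beta and TNF-alpha. ATP was 10 uM final, pH 7.6. Ser73 phosphorylation was quantified by AlphaScreen (680 nm excitation).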
Background: In Alpha technology, singlet oxygen from a donor bead excites a nearby acceptor bead.

SMILES strings stand for the structures. Unmarked numbers belong to inactive results. Inconclusive results are not listed. The source made the active and inactive calls. Unless noted, calls follow the shape of the dose curve; as a rule, active = well fitted curve in the direction sought with a large enough effect; inconclusive = small, poorly fitted or top-dose-only effect, or another doubt; inactive = no such curve, though single readings can be large; an effect the other way counts as inactive or inconclusive. A value given as a limit tells only on which side of the number the result lay.

Chain of Cytochrome P450 3A4 (Homo sapiens) (P08684 whole entry, looked up): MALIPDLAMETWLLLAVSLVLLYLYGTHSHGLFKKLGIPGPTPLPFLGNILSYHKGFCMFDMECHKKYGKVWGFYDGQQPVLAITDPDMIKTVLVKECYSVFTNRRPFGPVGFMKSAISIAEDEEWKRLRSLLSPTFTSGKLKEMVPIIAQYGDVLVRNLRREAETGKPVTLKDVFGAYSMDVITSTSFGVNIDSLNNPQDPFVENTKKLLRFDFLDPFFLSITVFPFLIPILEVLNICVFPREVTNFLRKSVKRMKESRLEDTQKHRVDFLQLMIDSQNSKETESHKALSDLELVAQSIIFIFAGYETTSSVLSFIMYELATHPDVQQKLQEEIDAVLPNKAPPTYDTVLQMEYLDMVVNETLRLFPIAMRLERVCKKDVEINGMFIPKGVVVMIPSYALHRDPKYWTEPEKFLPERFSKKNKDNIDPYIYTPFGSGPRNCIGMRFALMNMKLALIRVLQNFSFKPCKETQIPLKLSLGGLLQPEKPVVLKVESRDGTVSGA
Chain of Cytochrome P450 2C19 (Homo sapiens) (P33261 whole entry, looked up): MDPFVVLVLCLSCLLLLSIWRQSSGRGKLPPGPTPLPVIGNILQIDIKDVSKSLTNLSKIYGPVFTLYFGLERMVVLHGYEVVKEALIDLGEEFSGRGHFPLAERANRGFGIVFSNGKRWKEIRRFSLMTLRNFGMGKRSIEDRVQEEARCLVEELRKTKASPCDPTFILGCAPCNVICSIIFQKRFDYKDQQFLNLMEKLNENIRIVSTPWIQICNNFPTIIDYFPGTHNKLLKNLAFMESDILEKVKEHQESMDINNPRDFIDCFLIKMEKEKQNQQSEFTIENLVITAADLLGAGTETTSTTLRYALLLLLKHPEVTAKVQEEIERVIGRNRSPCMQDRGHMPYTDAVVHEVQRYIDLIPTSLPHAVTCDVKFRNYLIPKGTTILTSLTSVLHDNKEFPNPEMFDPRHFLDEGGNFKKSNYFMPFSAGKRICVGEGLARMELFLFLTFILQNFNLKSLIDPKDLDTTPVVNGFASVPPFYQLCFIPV
Chain of 3',5'-cyclic-AMP phosphodiesterase 4B (Homo sapiens) (Q07343 whole entry, looked up): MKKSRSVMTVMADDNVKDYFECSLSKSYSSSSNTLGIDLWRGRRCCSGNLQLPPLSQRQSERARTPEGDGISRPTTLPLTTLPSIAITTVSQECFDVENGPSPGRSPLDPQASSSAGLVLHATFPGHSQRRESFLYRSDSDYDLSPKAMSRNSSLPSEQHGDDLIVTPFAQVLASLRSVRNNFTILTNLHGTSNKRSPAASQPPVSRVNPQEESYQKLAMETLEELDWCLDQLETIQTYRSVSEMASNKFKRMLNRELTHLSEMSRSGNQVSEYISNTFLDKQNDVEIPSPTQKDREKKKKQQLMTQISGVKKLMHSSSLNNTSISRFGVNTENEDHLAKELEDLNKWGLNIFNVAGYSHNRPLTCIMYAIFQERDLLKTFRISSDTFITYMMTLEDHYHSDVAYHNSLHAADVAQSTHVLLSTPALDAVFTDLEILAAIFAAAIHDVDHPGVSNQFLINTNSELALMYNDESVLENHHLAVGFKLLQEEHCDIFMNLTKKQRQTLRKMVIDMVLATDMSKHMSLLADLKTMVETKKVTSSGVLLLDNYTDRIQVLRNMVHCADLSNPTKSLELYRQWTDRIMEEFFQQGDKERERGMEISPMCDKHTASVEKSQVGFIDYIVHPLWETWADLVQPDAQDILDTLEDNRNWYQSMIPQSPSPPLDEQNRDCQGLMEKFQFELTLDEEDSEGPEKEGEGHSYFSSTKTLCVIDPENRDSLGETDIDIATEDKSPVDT
Chain of Glucocorticoid receptor (Homo sapiens) (P04150 whole entry, looked up): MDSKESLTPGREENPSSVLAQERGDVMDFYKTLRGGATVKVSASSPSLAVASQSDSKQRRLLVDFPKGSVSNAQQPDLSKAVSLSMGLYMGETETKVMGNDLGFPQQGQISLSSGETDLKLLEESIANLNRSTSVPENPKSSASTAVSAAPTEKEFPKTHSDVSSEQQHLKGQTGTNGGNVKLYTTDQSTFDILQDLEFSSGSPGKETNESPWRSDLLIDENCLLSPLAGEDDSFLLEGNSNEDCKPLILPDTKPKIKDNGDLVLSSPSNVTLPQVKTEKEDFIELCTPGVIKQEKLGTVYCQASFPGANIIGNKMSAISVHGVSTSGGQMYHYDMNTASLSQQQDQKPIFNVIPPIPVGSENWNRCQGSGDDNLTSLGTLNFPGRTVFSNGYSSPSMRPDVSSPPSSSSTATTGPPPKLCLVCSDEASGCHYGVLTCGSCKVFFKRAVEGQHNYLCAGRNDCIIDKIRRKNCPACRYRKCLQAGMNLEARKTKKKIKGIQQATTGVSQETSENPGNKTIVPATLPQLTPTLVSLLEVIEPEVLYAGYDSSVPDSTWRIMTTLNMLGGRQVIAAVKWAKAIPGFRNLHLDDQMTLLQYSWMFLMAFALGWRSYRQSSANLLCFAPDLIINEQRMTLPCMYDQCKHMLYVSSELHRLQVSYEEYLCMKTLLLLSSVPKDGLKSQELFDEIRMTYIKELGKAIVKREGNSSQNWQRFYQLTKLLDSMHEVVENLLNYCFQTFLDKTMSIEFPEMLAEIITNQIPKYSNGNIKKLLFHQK
Chain of Cytochrome P450 2D6 (Homo sapiens) (P10635 whole entry, looked up): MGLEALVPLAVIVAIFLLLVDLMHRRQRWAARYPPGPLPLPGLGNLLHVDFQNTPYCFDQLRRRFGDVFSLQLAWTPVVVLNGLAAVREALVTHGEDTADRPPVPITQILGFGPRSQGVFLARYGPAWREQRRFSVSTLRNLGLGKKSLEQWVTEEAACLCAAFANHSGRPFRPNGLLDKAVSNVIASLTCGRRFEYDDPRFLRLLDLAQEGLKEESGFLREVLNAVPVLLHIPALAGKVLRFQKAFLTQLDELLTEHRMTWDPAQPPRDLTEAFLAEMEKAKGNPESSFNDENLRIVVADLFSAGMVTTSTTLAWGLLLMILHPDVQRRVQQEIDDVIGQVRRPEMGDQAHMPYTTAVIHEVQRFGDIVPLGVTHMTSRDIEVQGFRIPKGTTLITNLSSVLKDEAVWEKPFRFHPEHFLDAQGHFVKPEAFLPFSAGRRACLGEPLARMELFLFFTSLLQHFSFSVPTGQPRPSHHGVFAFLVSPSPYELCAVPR
Chain of Cytochrome P450 2C9 (Homo sapiens) (P11712 whole entry, looked up): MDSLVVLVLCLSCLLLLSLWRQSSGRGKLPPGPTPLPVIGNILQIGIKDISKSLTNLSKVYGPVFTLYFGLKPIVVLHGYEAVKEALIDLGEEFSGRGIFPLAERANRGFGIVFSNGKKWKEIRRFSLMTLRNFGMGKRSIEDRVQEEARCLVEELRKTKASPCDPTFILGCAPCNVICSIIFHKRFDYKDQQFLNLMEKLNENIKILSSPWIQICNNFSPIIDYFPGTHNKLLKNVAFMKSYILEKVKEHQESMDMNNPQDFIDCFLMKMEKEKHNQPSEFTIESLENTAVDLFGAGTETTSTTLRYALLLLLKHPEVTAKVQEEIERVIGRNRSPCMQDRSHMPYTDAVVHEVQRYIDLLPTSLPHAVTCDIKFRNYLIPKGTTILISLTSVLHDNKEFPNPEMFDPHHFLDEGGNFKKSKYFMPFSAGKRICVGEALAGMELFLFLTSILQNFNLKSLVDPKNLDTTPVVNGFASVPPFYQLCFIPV
Chain of DNA dC->dU-editing enzyme APOBEC-3G (Homo sapiens) (Q9HC16 whole entry, looked up): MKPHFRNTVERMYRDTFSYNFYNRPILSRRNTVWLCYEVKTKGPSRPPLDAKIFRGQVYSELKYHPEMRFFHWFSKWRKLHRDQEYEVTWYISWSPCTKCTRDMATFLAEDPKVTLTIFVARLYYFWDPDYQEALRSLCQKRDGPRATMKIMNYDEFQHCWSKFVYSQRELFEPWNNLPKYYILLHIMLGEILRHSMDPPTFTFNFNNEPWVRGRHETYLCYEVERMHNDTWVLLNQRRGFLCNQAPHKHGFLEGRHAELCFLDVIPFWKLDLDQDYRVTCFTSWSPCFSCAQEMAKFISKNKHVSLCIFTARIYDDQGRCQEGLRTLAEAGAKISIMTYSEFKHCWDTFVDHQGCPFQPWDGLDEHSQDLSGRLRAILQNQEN
Chain of Cytochrome P450 1A2 (Homo sapiens) (P05177 whole entry, looked up): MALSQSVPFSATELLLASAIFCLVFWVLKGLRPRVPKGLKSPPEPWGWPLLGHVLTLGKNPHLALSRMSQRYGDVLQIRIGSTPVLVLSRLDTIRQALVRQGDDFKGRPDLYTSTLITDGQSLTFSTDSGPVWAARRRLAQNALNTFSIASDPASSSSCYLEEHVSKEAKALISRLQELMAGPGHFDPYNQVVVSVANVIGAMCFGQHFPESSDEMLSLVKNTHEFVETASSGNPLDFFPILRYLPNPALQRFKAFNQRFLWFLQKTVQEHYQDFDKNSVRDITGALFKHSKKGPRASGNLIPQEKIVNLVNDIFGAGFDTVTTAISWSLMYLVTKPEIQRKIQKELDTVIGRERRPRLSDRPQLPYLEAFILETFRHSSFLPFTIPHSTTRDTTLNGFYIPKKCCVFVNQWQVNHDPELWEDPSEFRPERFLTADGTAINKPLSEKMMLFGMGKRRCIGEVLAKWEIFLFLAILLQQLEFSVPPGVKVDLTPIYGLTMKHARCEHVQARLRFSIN

For the molecule `C[C@@H]1C[C@@]2(C)Oc3ccccc3[C@H]3OC[C@]1(COC(=O)Nc1ccccc1)[C@@H](C)[C@@H]32`, the Potency in [1] is 15.8 µM (active); in assay [2], > 46 µM; in [3], > 46 µM; in assay [4], 20 µM (active); in [6], 10 µM (active). Besides, the Potency entry in assay [5] is “inactive”.
As for `Cc1c(-c2ccccc2)oc2cc(O)ccc2c1=O`, the Potency in [1] was 0.251 µM (active); in assay [2], > 46 µM; in [3] it was > 46 µM; in assay [4], 2.51 µM (active); in assay [7], 15.8 µM (active); in assay [6], 0.126 µM (active). Besides, the Potency result in assay [8] and in [5] was “inactive” throughout. Also, the molecule was called inactive in assay [9].
For the molecule `COc1cc(-c2cc(=O)c3ccccc3o2)ccc1O`, the Potency in [1] is 0.0794 µM (active); in assay [2], > 46 µM; in [3] it was > 46 µM; in assay [7], 15.8 µM (active); in [5], 31.6 µM (active); in assay [6], 6.31 µM (active). The Potency entry in assay [10] and in assay [8] was “inactive” each time. The molecule was called inactive in assay [9].
Consider `O=c1cc(-c2ccccc2O)oc2c1ccc1ccccc12`, for which the Potency was 0.501 µM (active) in [1], > 46 µM in [2] and > 46 µM in assay [3]. In addition, the Potency result in assay [10], in assay [4], in [8] and in [5] was “inactive” throughout. In addition, the molecule was called inactive in assay [9].
Regarding `COc1cc2c(cc1OC)C(=O)N(C)CC2`, the Potency is 2 µM (active) in assay [1] and > 46 µM in assay [2]. In addition, the Potency result in assay [11], in assay [7], in assay [5] and in assay [6] was “inactive” in each case. The call in assay [9] was inactive.
As to `COc1ccc([C@@H]2CC(=O)c3c(O)cc(O[C@@H]4O[C@@H](CO[C@@H]5O[C@@H](C)[C@@H](O)[C@@H](O)[C@H]5O)[C@@H](O)[C@@H](O)[C@H]4O)cc3O2)cc1O`, the Potency result in [1], in assay [10], in assay [4] and in assay [5] was “inactive” each time. Also, the Potency in assay [2] and in [3] was > 46 µM in each case.
